# From the supplement of paper PMC13380429
# Assays:
# [1] = system: Vero E6 infected with SARS-CoV-2; assay: inhibition of SARS-CoV-2 cytopathic effect; higher = more antiviral protection, active = above 15; conditions: 48 h
# [2] = system: Vero E6 infected with SARS-CoV-2; assay: morphology score (similarity to uninfected cells); higher = more like uninfected cells; conditions: 24 h
# [3] = system: Vero E6 infected with SARS-CoV-2; assay: SARS-CoV-2 infection rate relative to infected DMSO; higher = more infection, active = 60 or less; conditions: 24 h
compound,measurement,setting,value
CN1C2CCC1CC(OC(c1ccccc1)c1ccc(Cl)cc1)C2 (stereo not given),inhibition of SARS-CoV-2 cytopathic effect,[1]; 1 nM,5.63% (inactive)
same,inhibition of SARS-CoV-2 cytopathic effect,[1]; 8.33 nM,6.26% (inactive)
same,inhibition of SARS-CoV-2 cytopathic effect,[1]; 100 nM,-1.76% (inactive)
same,inhibition of SARS-CoV-2 cytopathic effect,[1]; 833.33 nM,-2.87% (inactive)
same,inhibition of SARS-CoV-2 cytopathic effect,[1]; 10000 nM,17.4% (active)
CC1Sc2c(C(=O)O)c(=O)c3cc(F)c(N4CCNCC4)cc3n21 (stereo not given) [ulifloxacin] (10 µM),morphology score,[2],-0.0402
same,SARS-CoV-2 infection rate,[3],106% (inactive)
CO/N=C(\C(=O)N[C@@H]1C(=O)N2C(C(=O)O)=C(COC(N)=O)CS[C@H]12)c1ccco1,inhibition of SARS-CoV-2 cytopathic effect,[1]; 1 nM,-0.51% (inactive)
same,inhibition of SARS-CoV-2 cytopathic effect,[1]; 8.33 nM,1.54% (inactive)
same,inhibition of SARS-CoV-2 cytopathic effect,[1]; 100 nM,0.59% (inactive)
same,inhibition of SARS-CoV-2 cytopathic effect,[1]; 833.33 nM,0.24% (inactive)
same,inhibition of SARS-CoV-2 cytopathic effect,[1]; 10000 nM,-0.24% (inactive)
O=c1[nH]c2cc(Cl)ccc2c(O)c1-c1cccc(Oc2ccccc2)c1,inhibition of SARS-CoV-2 cytopathic effect,[1]; 1 nM,1.74% (inactive)
same,inhibition of SARS-CoV-2 cytopathic effect,[1]; 8.33 nM,0.53% (inactive)
same,inhibition of SARS-CoV-2 cytopathic effect,[1]; 100 nM,2.73% (inactive)
Nc1nc(=O)c2sc(=O)n([C@@H]3O[C@H](CO)[C@@H](O)[C@H]3O)c2[nH]1,inhibition of SARS-CoV-2 cytopathic effect,[1]; 1 nM,2.96% (inactive)
same,inhibition of SARS-CoV-2 cytopathic effect,[1]; 8.33 nM,0.81% (inactive)
same,inhibition of SARS-CoV-2 cytopathic effect,[1]; 100 nM,-0.66% (inactive)
same,inhibition of SARS-CoV-2 cytopathic effect,[1]; 833.33 nM,1.35% (inactive)
same,inhibition of SARS-CoV-2 cytopathic effect,[1]; 10000 nM,-1.43% (inactive)
NCCC[C@H](N)CC(=O)N[C@H]1CNC(=O)[C@H]([C@H]2C[C@H](O)NC(N)=N2)NC(=O)/C(=C/NC(N)=O)NC(=O)[C@H](CO)NC(=O)[C@H](CO)NC1=O [viomycin],inhibition of SARS-CoV-2 cytopathic effect,[1]; 1 nM,2.35% (inactive)
same,inhibition of SARS-CoV-2 cytopathic effect,[1]; 8.33 nM,1% (inactive)
same,inhibition of SARS-CoV-2 cytopathic effect,[1]; 100 nM,-1.8% (inactive)
COc1ccc(-c2cc(=S)ss2)cc1 [anethole-trithione],inhibition of SARS-CoV-2 cytopathic effect,[1]; 1 nM,1.7% (inactive)
same,inhibition of SARS-CoV-2 cytopathic effect,[1]; 8.33 nM,-0.29% (inactive)
same,inhibition of SARS-CoV-2 cytopathic effect,[1]; 100 nM,1.29% (inactive)
same,inhibition of SARS-CoV-2 cytopathic effect,[1]; 833.33 nM,-1.2% (inactive)
same,inhibition of SARS-CoV-2 cytopathic effect,[1]; 10000 nM,2.76% (inactive)
O=C(Oc1ccc(Br)cc1)N1CCN2CCC1CC2,inhibition of SARS-CoV-2 cytopathic effect,[1]; 1 nM,1.3% (inactive)
same,inhibition of SARS-CoV-2 cytopathic effect,[1]; 8.33 nM,1.31% (inactive)
same,inhibition of SARS-CoV-2 cytopathic effect,[1]; 100 nM,4.76% (inactive)
same,inhibition of SARS-CoV-2 cytopathic effect,[1]; 833.33 nM,1.51% (inactive)
same,inhibition of SARS-CoV-2 cytopathic effect,[1]; 10000 nM,0.59% (inactive)
COc1cc(C(=O)NC2CCCNC2)cc(OC)c1OC (stereo not given) [troxipide],inhibition of SARS-CoV-2 cytopathic effect,[1]; 1 nM,0.11% (inactive)
same,inhibition of SARS-CoV-2 cytopathic effect,[1]; 8.33 nM,-0.47% (inactive)
same,inhibition of SARS-CoV-2 cytopathic effect,[1]; 100 nM,1.46% (inactive)
same,inhibition of SARS-CoV-2 cytopathic effect,[1]; 833.33 nM,-0.19% (inactive)
same,inhibition of SARS-CoV-2 cytopathic effect,[1]; 10000 nM,2.03% (inactive)
CC(=O)N(O)[C@@H]1c2cc(C#N)ccc2OC(C)(C)[C@H]1O (10 µM),morphology score,[2],0.477
same,SARS-CoV-2 infection rate,[3],59% (active)
CCCCCCN(CCCCCC)C(=O)Cc1c(-c2ccc(Cl)cc2)[nH]c2ccc(Cl)cc12 (10 µM),morphology score,[2],-0.00824
same,SARS-CoV-2 infection rate,[3],103% (inactive)
CCCCC(CC)COc1ccc(-c2nc(-c3ccc(OC)cc3)nc(-c3ccc(OCC(CC)CCCC)cc3O)n2)c(O)c1 (stereo not given) [bemotrizinol],inhibition of SARS-CoV-2 cytopathic effect,[1]; 1 nM,1.11% (inactive)
same,inhibition of SARS-CoV-2 cytopathic effect,[1]; 8.33 nM,3.46% (inactive)
same,inhibition of SARS-CoV-2 cytopathic effect,[1]; 100 nM,1.8% (inactive)
C[C@]12CC[C@H]3[C@@H](CCC4=CC(=O)CC[C@@H]43)[C@@H]1CC[C@@H]2O [Nandrolone],inhibition of SARS-CoV-2 cytopathic effect,[1]; 1 nM,-1.64% (inactive)
same,inhibition of SARS-CoV-2 cytopathic effect,[1]; 8.33 nM,-1.9% (inactive)
same,inhibition of SARS-CoV-2 cytopathic effect,[1]; 100 nM,-1.06% (inactive)
same,inhibition of SARS-CoV-2 cytopathic effect,[1]; 833.33 nM,1.95% (inactive)
same,inhibition of SARS-CoV-2 cytopathic effect,[1]; 10000 nM,-0.94% (inactive)
CCCN(CC1CC1)c1nc(C)nc(Nc2c(Cl)cc(Cl)cc2Cl)c1Cl (10 µM),morphology score,[2],0.143
same,SARS-CoV-2 infection rate,[3],102% (inactive)
CC(=O)[O][Hg][c]1ccccc1 [phenylmercuric-acetate],inhibition of SARS-CoV-2 cytopathic effect,[1]; 1 nM,-1.11% (inactive)
same,inhibition of SARS-CoV-2 cytopathic effect,[1]; 8.33 nM,-1.71% (inactive)
same,inhibition of SARS-CoV-2 cytopathic effect,[1]; 100 nM,-0.22% (inactive)
O=C([O-])c1ccccc1-c1c2cc(Br)c(=O)cc-2oc2[c]([Hg+])c([O-])c(Br)cc12.[Na+].[Na+].[OH-] [merbromin],inhibition of SARS-CoV-2 cytopathic effect,[1]; 1 nM,-11.2% (inactive)
same,inhibition of SARS-CoV-2 cytopathic effect,[1]; 8.33 nM,-13.3% (inactive)
same,inhibition of SARS-CoV-2 cytopathic effect,[1]; 100 nM,-11.5% (inactive)
CN(C)C(=S)SSC(=S)N(C)C [thiram],inhibition of SARS-CoV-2 cytopathic effect,[1]; 1 nM,5.06% (inactive)
same,inhibition of SARS-CoV-2 cytopathic effect,[1]; 8.33 nM,3.58% (inactive)
same,inhibition of SARS-CoV-2 cytopathic effect,[1]; 100 nM,-8.77% (inactive)
COC(=O)Nc1nc2cc(Sc3ccccc3)ccc2[nH]1 [fenbendazole] (0.833333 µM),morphology score,[2],0.126
same,SARS-CoV-2 infection rate,[3],106% (inactive)
N#Cc1ncccn1 [2-cyanopyrimidine],inhibition of SARS-CoV-2 cytopathic effect,[1]; 1 nM,4.29% (inactive)
same,inhibition of SARS-CoV-2 cytopathic effect,[1]; 8.33 nM,5.63% (inactive)
same,inhibition of SARS-CoV-2 cytopathic effect,[1]; 100 nM,4.71% (inactive)
same,inhibition of SARS-CoV-2 cytopathic effect,[1]; 833.33 nM,6.33% (inactive)
same,inhibition of SARS-CoV-2 cytopathic effect,[1]; 10000 nM,4.34% (inactive)
CC(=O)c1cc2c(o1)C(=O)c1ccccc1C2=O [napabucasin] (0.833333 µM),morphology score,[2],0.309
same,SARS-CoV-2 infection rate,[3],89% (inactive)
Cl[C@H]1[C@H](Cl)[C@@H](Cl)[C@@H](Cl)[C@H](Cl)[C@H]1Cl [lindane],inhibition of SARS-CoV-2 cytopathic effect,[1]; 1 nM,-2.48% (inactive)
same,inhibition of SARS-CoV-2 cytopathic effect,[1]; 8.33 nM,-1.41% (inactive)
same,inhibition of SARS-CoV-2 cytopathic effect,[1]; 100 nM,-0.79% (inactive)
O=c1[nH]c(=O)n([C@H]2CCCO2)cc1F (racemic) [ftorafur] (10 µM),morphology score,[2],-0.016
same,SARS-CoV-2 infection rate,[3],116% (inactive)
